Sampled rows, rich in hits. Any-hit rate of the full collection: about 3.6%.
MazEF act – increases E. coli MazEF RNase cleavage of RNA. 350,000 compounds, 0.32% hits. AID 504720. FAM/BHQ RNA-DNA oligo cleavage fluorescence, 5 h. activation, % at 20 µM; in the data active = activation above about 50%
Bead autofluor – compound fluorescence in toxin protease inhibitor counterscreen. fluorescence intensity (no concentration beside the values). compound autofluorescence counterscreen, microsphere flow cytometry; active compounds read high. AID 624483. 360,000 compounds, 3.1% hits; in the data active = fluorescence intensity above about 16000; inconclusive = no clear call, values can overlap the other calls
Anthrax LF prot – blocks Bacillus anthracis lethal factor protease; AID 588501; inhibition, % at 10 µM; multiplex microsphere protease cleavage assay, LF; P15917; 360,000 compounds, 0.12% hits
BoNT F protease – inhibitors of Botulinum neurotoxin F light chain protease; Multiplex microsphere protease cleavage assay, flow cytometry; inhibition, % at 10 µM; 360,000 compounds, 0.22% hits; AID 588497; in the data active = inhibition above about 35%, passing the limit was not always enough; inconclusive = no clear call, values can overlap the other calls
BoNT A protease – blocks Botulinum neurotoxin A light chain protease | inhibition, % at 10 µM | multiplex microsphere protease substrate cleavage, flow cytometry | AID 588499 | 360,000 compounds, 0.17% hits
Each line names hits and unclear results; the compound was inactive in the other large screens. Cut-off read from the data, not from the text of the source, unless noted: active = inhibition above about 30%; inconclusive = no clear call, values can overlap the other calls; inactive = below that.

CCN(CC)CCCN=C(C)c1c(O)n(C2CCCCC2)c(=O)[nH]c1=O	Bead autofluor 16590
NS(=O)(=O)c1ccc(CNC(=O)C23CC4CC(CC(C4)C2)C3)cc1	none
O=C(Nc1ccc2c(c1)C(=O)N(CC1CCCO1)C2=O)c1ccc(Cl)c(Cl)c1 (stereo not given)	Bead autofluor 22241, BoNT A protease inconclusive
O=[N+]([O-])c1cccc(-c2nc(-c3cccs3)c(-c3cccs3)[nH]2)c1	MazEF act 110.6
COc1ccccc1NC(=O)CSc1nc(N)c(C#N)cc1C#N	none
COc1ccc(CNCc2ccncc2)c(OC)c1	none
O=C(N=c1ccn(-c2nc3ccccc3nc2NS(=O)(=O)c2ccccc2)cc1)c1cccs1	MazEF act 413.1
CC1=CC2=NC(=O)/C(=C\c3ccc(-c4cccc(Cl)c4)o3)C(=N)N2O1	MazEF act 83.6
Cc1cc(NCCCn2ccnc2)n2ncc(-c3ccc(Cl)cc3)c2n1	Bead autofluor 22244, BoNT A protease inconclusive
Cc1ccc2cccc(OC(=O)N3CCCC3)c2n1	Bead autofluor 22325
NS(=O)(=O)c1cc(C(=O)N2CCc3ccccc32)c(Cl)cc1Cl	Bead autofluor 18762
CC(C)(C)C(=O)OCc1cn(-c2ccc(Cl)cc2)nn1	Bead autofluor 19456, BoNT A protease inconclusive
CCN=C1S/C(=C\c2cc(OCC)c(O)cc2Br)C(=O)N1CC	Anthrax LF prot 30, BoNT F protease 72
O=C(O)c1[nH]c2ccccc2c1CC(=O)N1CCOCC1	Bead autofluor 19170
COc1ccc(C2=NOC(C(=O)NCc3ccc(F)cc3)C2)cc1 (stereo not given)	none
CCOC(=O)C(=C1Nc2ccccc2N1)n1c(-c2cccnc2)nc2ccccc21	none (no result: MazEF act)
O=C(NC1CCCCC1)C(c1ccco1)N(C(=O)c1csnn1)c1cccc(Cl)c1 (stereo not given)	none
C=CCc1cccc2cc(C(=O)NCc3cccnc3)c(=O)oc12	none
COC(=O)c1ccc(NC(=O)C[n+]2ccccc2C)cc1	none
CC(=O)[C@H]1[C@H]([C@H](O)[C@H](O)CO)O[C@](O)(C(=O)O)C[C@@H]1O	none
O=C1c2ccccc2[C@@H]2C[C@@H](O)[C@H](Nc3cccc4ccccc34)CCN12	none
O=c1ncn(-c2ccccc2F)c2ncccc12	Bead autofluor 21215
O=C1c2ccccc2C(c2nnnn2Cc2ccccc2)N1CCc1c[nH]c2ccccc12 (stereo not given)	none (no result: MazEF act)
COc1cc(/C=C2/CC/C(=C/c3ccc(O)c(OC)c3)C2=O)ccc1O	none
CC(C)CCNC(=O)CSc1nc2ccccc2c(=O)[nH]1	Bead autofluor 17172
CCCSc1nc2c(c(=O)[nH]c(=O)n2C)n1Cc1ccccc1	none
COC(=O)c1cc(NC(=O)CSc2nncn2C)cc(C(=O)OC)c1	Bead autofluor 20871
O=C1/C(=C/C=C/c2ccccc2)Oc2c1ccc(O)c2CN1CCN(CCO)CC1	none
CCCCn1nnc(NC(=O)Cc2ccc(Cl)cc2)n1	none
CCOC(=O)c1c(C)c(C)n(Cc2ccc(OC)c(OC)c2)c1C	none
CN(Cc1cccc(Cl)c1Cl)C(=O)c1cc(S(=O)(=O)N2CCOCC2)ccc1F	none
CCOC(=O)c1sc(NC(=O)CN(CC(C)C)CC(C)C)c(C(=O)OCC)c1C	Bead autofluor 22136
O=C(c1cc(-c2ccc(Cl)c(Cl)c2)on1)N1CCOCC1	none
COc1ccc(-c2onc3ccc(C(=O)/C=C/N(C)C)cc23)cc1	BoNT F protease 45
O=C(COc1ccc(Cl)cc1Cl)Nc1ccc(CN2CCOCC2)cc1	none
CCSc1nnc2ccc(-c3ccco3)nn12	none
Cc1cc(C)nc(N2CCC(C(=O)NCc3cccs3)CC2)n1	Bead autofluor 23240, BoNT A protease inconclusive
CCOc1ccc(CC2NCCc3cc(OCC)c(OCC)cc32)cc1OCC (stereo not given)	none
Cc1oc(-c2cccc(Cl)c2)nc1CN1CCC(C(=O)NCC2CCCO2)CC1 (stereo not given)	none
CC(C)(C)C(=O)NC(=C(Cl)Cl)P(=O)(O)O	Bead autofluor 24171
COc1cccc(C(=O)NCc2nnc(SCC(=O)Nc3nccs3)n2-c2cccc(C)c2)c1	Bead autofluor 16987
COc1ccc(-n2c(CNc3ccc(C)cc3)nnc2SCC(=O)Nc2nc(-c3ccccc3)cs2)cc1	Bead autofluor 24302, BoNT A protease inconclusive
CNC(=O)C1=C(C)n2c(nc3ccccc32)NC1c1ccc(OC)cc1 (stereo not given)	none
O=C(O)CSc1ncccc1C(=O)O	none
COc1ccccc1Nc1nc(N)nc(CN2CCN(c3ccccc3)CC2)n1	Bead autofluor 21394
Cc1ccc(-c2nnn(Cc3nc4ccccc4s3)n2)cc1	Bead autofluor 21007
C=CCn1c(Cc2csc(N)n2)nnc1SCC(=O)Nc1ccccc1C(F)(F)F	Bead autofluor 23049
CCOC(=O)CSc1nc2cc(OC)ccc2cc1C#N	MazEF act 120.3
CCOC(=O)C(=CNNc1c(C)csc1C(=O)OC)C(=O)OCC	none
CCc1sc(C(=O)NCCCn2ccnc2)cc1Br	none
Cc1nn(-c2ccccc2)c2sc(C(=O)NNC(=O)COc3ccccc3)cc12	Bead autofluor 22047, BoNT A protease inconclusive
CCCCOC(=O)Nc1ccc(N2CCOCC2)cc1	Bead autofluor 20906, BoNT A protease inconclusive
O=c1c2ccccc2nc(-c2ccccc2)n1-c1cccnc1	Bead autofluor 22832, BoNT A protease inconclusive
COC(=O)Cc1cc(=O)[nH]c(/N=C(\N)Nc2ccccc2)n1	Bead autofluor 21352
COc1ccc(-c2cc(C(=O)Nc3cc(Cl)ccc3O)no2)cc1	none
CCOC(=O)c1c(NC(=O)CCN2C(=O)c3ccccc3C2=O)sc(C(=O)OC(C)C)c1C	Bead autofluor 17126, BoNT A protease inconclusive
Cc1ccc(CC(=O)NCC(C)C)cc1	Bead autofluor 22914
O=C(Nc1ccccc1)c1ccc(S(=O)(=O)NCc2ccco2)cc1	none
CN1CCn2c1nc(N1CCCCC1)nc2=O	Bead autofluor 21803
COC(=O)[C@]12CCCCC=C1N(Cc1ccc(Cl)cc1Cl)C(=O)[C@H](CC(=O)N1CCC(c3ccccc3)CC1)C2	none (no result: MazEF act)
C#CCOC(=O)c1ccccc1C(=O)OCC#C	none
Cc1ccc(Cn2c(N)c(S(=O)(=O)c3cccs3)c3nc4ccccc4nc32)cc1	Bead autofluor 18251
Cc1ccc(C)c(C(=O)COC(=O)c2ccccc2N2C(=O)C3C4CCC(C4)C3C2=O)c1 (stereo not given)	Bead autofluor 20251, BoNT A protease inconclusive
O=C(CSc1nnc(-c2ccco2)o1)c1ccc(F)c(F)c1	Bead autofluor 21701
N#Cc1cccc(NC(=O)CN2CCN(Cc3ccccc3)CC2)c1	none
COc1ccc(CCNC(=O)CCS(=O)(=O)Cc2ccccc2C)cc1OC	none
C=CCN1C(=O)[C@]2(c3ccccc31)C1CCCC=C1C(C#N)=C(N)C2(C#N)C#N (stereo not given in full)	Bead autofluor 20366, BoNT A protease inconclusive
COc1cc(Nc2ccc(S(N)(=O)=O)cc2)c([N+](=O)[O-])nc1[N+](=O)[O-]	none

Assay outcomes deposited in PubChem by several laboratories.
